{"source": "PubChem BioAssay (NCATS)", "note": "Inconclusive results are not listed. A call without a number means that no potency is given here. The source made the active and inactive calls. Calls come from the whole dose curve; as a rule, active = well fitted cell-killing curve with a large enough effect; inconclusive = small, poorly fitted or top-dose-only effect, or effect the other way; inactive = no such curve, though single readings can be large or run the other way. Potency is the fitted concentration of half-maximal effect."}
{"assay": "Quantitative highthroughput screen to assess conditional lethalithy of NOMO1 cells grown in Human Plasma-Like Medium with dialyzed fetal bovine serum (HPLM+ds) (AID 1963878); note: nearly all actives have a fitted effect of over 35% in size", "settings": "NOMO1 AML cells in HPLM+ds, CellTiter-Glo viability, 48 h; series mostly up to 45.8 µM", "source_text": "Assay Provider: Jason Cantor Ph.D.\nDepartment of Biochemistry\nUniversity of Wisconsin-Madison, Madison, WI, USA\nChemical screening studies have identified drug sensitivities across hundreds of cancer cell lines but most putative therapeutics fail to translate. Discovery and development of drug candidates in models that more accurately reflect nutrient levels in human blood is a major challenge. Here we performed high-throughput screens in conventional versus Human Plasma-Like Medium (HPLM) to identify compounds that were \"missed\" when screening using the artificial culture condition. Sets of conditional anticancer compounds spanned phases of clinical development and included non-oncology drugs were assessed. […] We also traced conditional phenotypes for several chemotherapeutics to availability of HPLM-specific metabolites and confirmed others for compounds whose reported targets are encoded by nonessential genes. Our findings establish generalizable strategies for exploiting conditional lethality in HPLM to reveal therapeutic candidates and mechanisms of action in cancer cells.\nDescribed herein are the results of each viability screens against three cell lines: NOMO1 (an acute myeloid leukemia cell line); P12-Ichikawa (a T-cell acute lymphoblastic leukemia); and SEM (a B-cell ALL). Each assay was screened using 3 different cell culture media: homemade human plasma-Like medium with 10% dialyzed fetal bovine serum (HPLM+ds); RPMI1640 with 10% untreated FBS and 5mM glucose (RPMI+s); and RPMI1640 with 10% dialyzed fetal bovine serum and 5 mM glucose (RPMI+ds).\nPROTOCOL TABLE (as described by Inglese J, Shamu CE and Guy RK. 2007)\nSEQUENCE No. (e.g., 1, 2, 3, etc.); […] (e.g., Cells, Incubation, Reagent, etc.); VALUE and DESCRIPTION.\n1; Cells; 5 uL; white, solid bottom 1536-well Greiner assay plate.\n2; Compounds; 23 nL; Kalypsis pin tool (Wako USA) equipped with a 1536-well pin head to transfer to the assay plates.\n3; Incubation; 48 hours; 37C incubation.\n4; Reagent; 3 uL; CellTiter Glo (Promega).\n5; Incubation; 5 min, room temperature\n6; Detection; Luminescence, Viewlux PerkinElmer.\nNOTES (numbers refer to Sequence numbers above)\n1. Briefly, 5 ul of cell reagent was dispensed using a Multidrop Combi Dispenser. The NOMO1 and SEM cells were plated at 500 cells/well and the P12-Ichikawa line at 1000 cells/well.\n2. After seeding the cells, 23 nL of MIPE 4.1 library compounds (in DMSO) were added to each plate using a Kalypsys 1536 Pintool dispenser. Bortezomib at final concentration of […] and DMSO were added to each plate as positive and negative controls respectively. For each screen, MIPE 4.1 compounds were added over an eleven-point concentration range […] in 3-fold dilutions.\n3. Each plate was covered with a stainless steel gasketed lid to prevent evaporation and incubated for 48 hour at 37C, 95% relative humidity, and 5% CO2.\n4-5. Three microliter CellTilter-GloTM luminescent substrate mix (Promega) reagent was added to the assay plate and incubated at room temperature for 5 min.\n6. The luminescence signal was measured using a ViewLux (PerkinElmer) multiplate reader with a 2 second exposure time per plate. Data for each compound were normalized as percent viability such that measurements for DMSO and the empty well controls in each plate were defined as 100% and 0%, respectively."}
{"smiles": "C[C@@H](CN1CC(=O)NC(=O)C1)N1CC(=O)NC(=O)C1", "Potency": "0.148 µM (active)"}
{"smiles": "CC(C)(O)CCc1ccc(OCc2cc(-c3cccc(OC(F)F)c3)c3ncccc3c2)cc1", "Potency": "inactive"}
{"smiles": "O=c1oc2c(O)c(O)cc3c(=O)oc4c(O)c(O)cc1c4c23", "Potency": "inactive"}
{"smiles": "Nc1nc(N)nc(-c2cc(Cl)ccc2Cl)n1", "Potency": "inactive"}
{"smiles": "CC(C)OC(=O)C1=CN(C(=O)c2ccc(F)c(F)c2)CC(C)(C)c2c1[nH]c1ccccc21", "Potency": "inactive"}
{"smiles": "COc1ccc2nc3cc(Cl)ccc3c(Nc3cc(CN4CCCC4)c(O)c(CN4CCCC4)c3)c2n1", "Potency": "inactive"}
{"smiles": "Cc1nccn1CC1CCc2c(c3ccccc3n2C)C1=O", "note": "(stereo not given)", "Potency": "inactive"}
{"smiles": "CC[C@H]1OC(=O)[C@H](C)[C@@H](O[C@H]2C[C@@](C)(OC)[C@@H](O)[C@H](C)O2)[C@H](C)[C@@H](O[C@@H]2O[C@H](C)C[C@H](N(C)C)[C@@H]2O)[C@](C)(OC)C[C@@H](C)C(=O)[C@H](C)[C@@H](O)[C@]1(C)O", "Potency": "inactive"}
{"smiles": "CC(C)N(CCCNC(=O)Nc1ccc(C(C)(C)C)cc1)C[C@H]1O[C@@H](n2cc(Br)c3c(N)ncnc32)[C@H](O)[C@H]1O", "Potency": "20.9 µM (active)"}
{"smiles": "NC(=O)c1ccc(-c2nc(-c3ccc4c(c3)OCCO4)c(-c3ccccn3)[nH]2)cc1", "Potency": "inactive"}
{"smiles": "CCOC(=O)[C@H](CCc1ccccc1)N[C@H]1CS[C@H](c2cccs2)CN(CC(=O)O)C1=O", "Potency": "5.26 µM (active)"}
{"smiles": "COc1ccc(C2=N[C@H](c3ccc(Cl)cc3)[C@H](c3ccc(Cl)cc3)N2C(=O)N2CCNC(=O)C2)c(OC(C)C)c1", "Potency": "10.5 µM (active)"}
{"smiles": "CNC1CCCN(c2c(F)cc3c(=O)c(C(=O)O)cn(C4CC4)c3c2OC)C1", "note": "(stereo not given)", "Potency": "inactive"}
{"smiles": "CC(C)(OCc1nn(Cc2ccccc2)c2ccccc12)C(=O)O", "Potency": "inactive"}
{"smiles": "COC(=O)Nc1ccc(-c2nc(N3CCOCC3)c3cnn(C4CCN(Cc5cccnc5)CC4)c3n2)cc1", "Potency": "1.05 µM (active)"}
{"smiles": "COCCOc1ccc2c(c1)ncn2-c1ccc2cccc(N3CCC(N)CC3)c2n1", "Potency": "14.8 µM (active)"}
{"smiles": "NC(=O)c1cnccn1", "Potency": "inactive"}
{"smiles": "Cc1ccccc1C(=O)Nc1ccc(C(=O)N2CCCC(O)c3cc(Cl)ccc32)c(C)c1", "note": "(stereo not given)", "Potency": "inactive"}
{"smiles": "O=c1[nH]nc(OCCCc2ccc(Cl)cc2)c(NCc2cccnc2)c1Br", "Potency": "2.96 µM (active)"}
{"smiles": "O[C@@H](COc1cccc2ncccc12)CN1CCN(C2c3ccccc3[C@@H]3[C@H](c4ccccc42)C3(F)F)CC1", "note": "(stereo not given in full)", "Potency": "inactive"}
{"smiles": "CC1=C(C(=O)O)N2C(=O)[C@@H](NC(=O)C(N)c3ccccc3)[C@H]2SC1", "note": "(stereo not given in full)", "Potency": "inactive"}
{"smiles": "CC(C)(C)COc1ccc(-n2cc(C(=O)O)cn2)cc1C#N", "Potency": "inactive"}
{"smiles": "CC(C)NC[C@@H](C(=O)N1CCN(c2ncnc3c2[C@H](C)C[C@H]3O)CC1)c1ccc(Cl)cc1", "Potency": "14.8 µM (active)"}
{"smiles": "CC(Oc1ccc(O)cc1)(P(=O)(O)O)P(=O)(O)O", "Potency": "13.2 µM (active)"}
{"smiles": "CC1=C(C(=O)Nc2cc3cn[nH]c3cc2F)C(c2ccc(C(F)(F)F)cc2)CC(=O)N1", "note": "(stereo not given)", "Potency": "11.8 µM (active)"}
{"smiles": "C[C@H](Cn1cnc2c(N)ncnc21)OCP(=O)(O)O", "Potency": "inactive"}
{"smiles": "C[C@H]1c2cccc(O)c2C(O)=C2C(=O)[C@]3(O)C(O)=C(C(N)=O)C(=O)[C@@H](N(C)C)[C@@H]3[C@@H](O)[C@@H]21", "Potency": "inactive"}
{"smiles": "O=C(Nc1ccccc1-c1cn2c(CN3CCNCC3)csc2n1)c1cnc2ccccc2n1", "Potency": "inactive"}
{"smiles": "Cn1cnc2c(F)c(Nc3ccc(Br)cc3Cl)c(C(=O)NOCCO)cc21", "Potency": "0.296 µM (active)"}
{"smiles": "COc1ccnc(CS(=O)c2nc3ccc(OC(F)F)cc3[nH]2)c1OC", "note": "(stereo not given)", "Potency": "inactive"}
{"smiles": "CN1c2ccccc2C(=O)N2CCc3c([nH]c4ccccc34)C21", "note": "(stereo not given)", "Potency": "inactive"}
{"smiles": "CCOC(=O)C(C)Oc1cccc2c(=O)n(CC(=O)Nc3ccc4c(c3)OCCO4)ccc12", "note": "(stereo not given)", "Potency": "inactive"}
{"smiles": "CCCCc1nc2cc(C=CC(=O)NO)ccc2n1CCN(CC)CC", "Potency": "4.69 µM (active)"}
{"smiles": "OC[C@H]1O[C@@H](n2cnc3c2NC=NC[C@@H]3O)C[C@H]1O", "Potency": "inactive"}
{"smiles": "CC(=O)SC[C@@H](C)C(=O)N1CCC[C@H]1C(=O)N[C@@H](Cc1ccccc1)C(=O)O", "Potency": "inactive"}
{"smiles": "CCOC(=O)[C@@]1(CCCCCCOc2ccc(Cl)cc2)CO1", "Potency": "inactive"}
{"smiles": "NC(=O)c1ccc(-c2nc(-c3ccc4c(c3)OCO4)c(-c3ccccn3)[nH]2)cc1", "Potency": "inactive"}
{"smiles": "CC1CCC(C(=O)N(c2cc(C#CC(C)(C)C)sc2C(=O)O)C2CCC(O)CC2)CC1", "note": "(stereo not given)", "Potency": "5.26 µM (active)"}
{"smiles": "CC(=O)N1CCN(c2ccc(OCc3nn(C)c(C)c3-c3cccc4c(CCCOc5cccc6ccccc56)c(C(=O)O)n(Cc5cccnc5)c34)cc2)CC1", "Potency": "2.35 µM (active)"}
{"smiles": "NCCCCCC(=O)O", "Potency": "inactive"}
